Structures can show the parent of a compound that is named as a salt.
The compounds below were run on A431 (assay: filipin (cholesterol) integrated intensity within LBPA endosomes, Z-score; higher = more cholesterol in LBPA endosomes). Conditions: compound concentration in added solution (µM; 5 µl added to 20 µl cells): 10; 18 h.
In short: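 Each value is a Z-score normalised in AcuityXpress from per-cell integrated LBPA or filipin intensity, taken over the whole cell or within LBPA endosomes. Duplicate 384-well imaging plates held 5 µl of 10 µM compound solution, onto which 3,500 HeLa MZ or A431 cells in 20 µl were seeded per well. After 18 h the cells were fixed in 4% PFA, stained with 6C4 anti-LBPA antibody, filipin, propidium iodide and CellTracker green, imaged four times per well at 20× and segmented in MetaXpress.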
With C[N+](C)(C)CCCCCCCCCC[N+](C)(C)C [Decamethonium bromide] the “filipin (z-score)” value was -0.372.
In the case of CC(C)c1c(CN(C)C(C)Cc2ccccc2)n(C)n(-c2ccccc2)c1=O (stereo not given) [Famprofazone], the “filipin (z-score)” value is reported as -0.4.
C[C@]12Cc3c[nH]nc3C[C@@H]1CC[C@@H]1[C@@H]2CC[C@@]2(C)[C@H]1CC[C@]2(C)O [Stanozolol] was tested, and the “filipin (z-score)” value was 0.0473.
For c1ccc2c(c1)OCC(C1=NCCN1)O2 (stereo not given) [Idazoxan hydrochloride], the “filipin (z-score)” value was -0.462.
With NCCc1c[nH]c2ccc(O)cc12 [Serotonin hydrochloride] the “filipin (z-score)” value was -0.627.
CC[N+]1(C)CCCC(OC(=O)C(O)(c2ccccc2)c2ccccc2)C1 (stereo not given) [Pipenzolate bromide] was tested, and the “filipin (z-score)” value was -0.297.
O=C(CCCN1CCC(n2c(=O)[nH]c3ccccc32)CC1)c1ccc(F)cc1 [Benperidol] was tested, and the “filipin (z-score)” value was 2.28.
In the case of CC(C)C[C@H]1C(=O)N2CCC[C@H]2[C@]2(O)O[C@](NC(=O)[C@@H]3C=C4c5cccc6[nH]c(Br)c(c56)C[C@H]4N(C)C3)(C(C)C)C(=O)N12 [Bromocryptine mesylate], the “filipin (z-score)” value is reported as 0.487.
With CC(C)CC(N(C)C)C1(c2ccc(Cl)cc2)CCC1 (stereo not given) [Sibutramine HCl] the “filipin (z-score)” value was -0.534.
With CNC(=O)Oc1ccc2c(c1)[C@]1(C)CCN(C)[C@@H]1N2C [Eserine sulfate, physostigmine sulfate] the “filipin (z-score)” value was -0.479.
In the case of CN1[C@@H]2CC[C@H]1C[C@@H](OC1c3ccccc3CCc3ccccc31)C2 [Deptropine citrate], the “filipin (z-score)” value is reported as 2.68.
O=[N+]([O-])c1cc([As](=O)(O)O)ccc1O [Roxarsone] was tested, and the “filipin (z-score)” value was -0.281.
For O=c1[nH]c2ccccc2n1CCCN1CCC(n2c(=O)[nH]c3cc(Cl)ccc32)CC1 [Domperidone], the “filipin (z-score)” value was 2.09.
In the case of Cc1cccc(C)c1NC1=NCCCS1 [Xylazine], the “filipin (z-score)” value is reported as -0.524.
With Cc1cc(C(C#N)c2ccc(Cl)cc2)c(Cl)cc1NC(=O)c1cc(I)cc(I)c1O (stereo not given) [Closantel] the “filipin (z-score)” value was -0.512.
In the case of C=C(C)[C@@H]1[C@H]2OC(=O)[C@@H]1[C@]1(O)C[C@H]3O[C@]34C(=O)O[C@H]2[C@]14C [Picrotoxinin], the “filipin (z-score)” value is reported as -0.448.
C[N+]1(C)[C@@H]2CC[C@H]1C[C@@H](OC(=O)C(CO)c1ccccc1)C2 (stereo not given in full) [Methylatropine nitrate] was tested, and the “filipin (z-score)” value was -0.375.
In the case of Oc1ccc2c3c1O[C@H]1[C@@H](O)CC[C@@]4(O)[C@@H](C2)N(CC2CCC2)CC[C@]314 [Nalbuphine hydrochloride], the “filipin (z-score)” value is reported as -0.572.
With C[N+]12CCC(CC1)C(OC(=O)C(O)(c1ccccc1)c1ccccc1)C2 (stereo not given) [Clidinium bromide] the “filipin (z-score)” value was -0.455.
In the case of C#CCN(C)[C@H](C)Cc1ccccc1 [Selegiline hydrochloride], the “filipin (z-score)” value is reported as -0.535.
In the case of NC(=O)C[S+]([O-])C(c1ccccc1)c1ccccc1 (stereo not given) [Modafinil], the “filipin (z-score)” value is reported as -0.532.
For CCN(CC)C(C)C(=O)c1ccccc1 (stereo not given) [Amfepramone hydrochloride], the “filipin (z-score)” value was -0.654.
For CCC1(CC)C(=O)C=CNC1=O [Pyrithyldione], the “filipin (z-score)” value was -0.527.
In the case of CCCC(C)(COC(N)=O)COC(=O)NC(C)C (stereo not given) [Carisoprodol], the “filipin (z-score)” value is reported as -0.607.
With C[C@@H]1CN([C@H]2CC[C@](C#N)(c3ccc(F)cc3)CC2)CC[C@]1(C(=O)O)c1ccccc1 [Levocabastine hydrochloride] the “filipin (z-score)” value was -0.388.
In the case of CC(C)(N)Cc1ccccc1 [Phentermine hydrochloride], the “filipin (z-score)” value is reported as -0.29.
For C(#CCN1CCCC1)CN1CCCC1 [Tremorine dihydrochloride], the “filipin (z-score)” value was -0.368.
In the case of Clc1ccc(C(OCCN2CCCCC2)c2ccccc2)cc1 (stereo not given) [Cloperastine hydrochloride], the “filipin (z-score)” value is reported as 2.83.
NCCC(O)C(=O)NC1CC(N)C(OC2OC(CN)C(O)[C@H](O)[C@@H]2N)[C@H](OC2O[C@H](CO)[C@@H](O)[C@@H]2O)[C@@H]1O (stereo not given in full) [Butirosin disulfate salt] was tested, and the “filipin (z-score)” value was -0.399.
O=c1[nH]oc2c1CCNC2 [THIP Hydrochloride] was tested, and the “filipin (z-score)” value was -0.413.
With CC(=O)NC1CCSC1=O (racemic) [N-Acetyl-DL-homocysteine Thiolactone] the “filipin (z-score)” value was -0.405.
For C[N+]1(C)CCCC(OC(=O)C(O)(c2ccccc2)c2ccccc2)C1 (stereo not given) [Mepenzolate bromide], the “filipin (z-score)” value was -0.481.
With CCCC(C)C1(CC)C(=O)NC(=O)NC1=O (stereo not given) [Pentobarbital] the “filipin (z-score)” value was -0.553.
In the case of C[C@]12CC[C@@H](O)C[C@@H]1CC[C@@H]1[C@@H]2CC[C@]2(C)C(=O)CC[C@@H]12 [Androsterone], the “filipin (z-score)” value is reported as -0.241.
With CCC1(C)CC(=O)NC(=O)C1 [Bemegride] the “filipin (z-score)” value was -0.547.

— the supplement of paper PMC6607015
